The nature of assay [1]: qHTS assay for small molecule antagonists of peroxisome proliferator-activated receptor delta signaling (AID 588535; active = well fitted inhibition curve with a large enough effect in the signal ratio, with a control signal flat, not every such curve was filed as active; the % refers to the signal ratio;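 as to max response: cells co-treated with a PPAR-delta agonist as stimulator during compound exposure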). To be noted: HEK293T PPARd-UAS-bla, beta-lactamase FRET ratio, 18 h; 460 nm channel. The method, boiled down: (§1)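 Inhibition of PPAR-delta response element-driven beta-lactamase expression is measured in HEK293T cells exposed to a compound titration series for 18 hrs at 37 C. Half-maximal inhibition comes from Hill equation fitting.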

For assay [2], the target named is Peroxisome proliferator-activated receptor delta (Homo sapiens) (UniProt Q03181). Described as above. To be noted: HEK293T PPARd-UAS-bla, beta-lactamase FRET ratio, 18 h; series mostly up to 76.7 µM. The essentials:
as §1

The target of assay [3] is Peroxisome proliferator-activated receptor gamma (Homo sapiens) (UniProt P37231). Description: qHTS assay for small molecule agonists of peroxisome proliferator-activated receptor gamma signaling (AID 588536; active = well fitted curve in the direction sought with a large enough effect in the signal ratio, with a control signal flat, not every such curve was filed as active; the % refers to the signal ratio;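 also: 0% = DMSO basal wells and 100% = rosiglitazone at 2 µM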). The conditions noted are these: HEK293 PPARg-UAS-bla, beta-lactamase ratio, 16 h, percent of rosiglitazone response, DMSO as zero; series mostly up to 76.7 µM. The method, boiled down:
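This is an agonist-mode beta-lactamase reporter assay in HEK293 PPAR-gamma-UAS-bla cells with 1% charcoal/dextran FBS. Compound titrations ran 16 h at 37 C before CCF4 detection. EC50 and efficacy are Hill fits scaled to 2 uM rosiglitazone (100%) and DMSO basal.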
In general terms: In qHTS, concentration-response curves come from the screen itself.

The target in assay [4] is Vitamin D3 receptor (Homo sapiens) (UniProt P11473). Description: qHTS assay for small molecule antagonists of vitamin D receptor signaling (AID 588541; calls by dose curve;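 also: receptor activated by calcitriol during compound treatment; % is scaled to controls: 0 for no effect and ±100 for the full control effect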). The conditions noted are these: HEK293T VDR-UAS-bla, beta-lactamase ratio, antagonist mode; series mostly up to 76.7 µM. The method, boiled down: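 VDR-UAS-bla HEK293T cells (2000/well, 2% charcoal-stripped FBS) were treated with titrated compounds plus 1-alpha,25-dihydroxyvitamin D3 (50 nM or 3 nM final) for 16 h at 37 C. CCF4 beta-lactamase fluorescence was read; Hill fits gave IC50.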
Sequence of Vitamin D3 receptor (Homo sapiens) (P11473 whole entry, looked up): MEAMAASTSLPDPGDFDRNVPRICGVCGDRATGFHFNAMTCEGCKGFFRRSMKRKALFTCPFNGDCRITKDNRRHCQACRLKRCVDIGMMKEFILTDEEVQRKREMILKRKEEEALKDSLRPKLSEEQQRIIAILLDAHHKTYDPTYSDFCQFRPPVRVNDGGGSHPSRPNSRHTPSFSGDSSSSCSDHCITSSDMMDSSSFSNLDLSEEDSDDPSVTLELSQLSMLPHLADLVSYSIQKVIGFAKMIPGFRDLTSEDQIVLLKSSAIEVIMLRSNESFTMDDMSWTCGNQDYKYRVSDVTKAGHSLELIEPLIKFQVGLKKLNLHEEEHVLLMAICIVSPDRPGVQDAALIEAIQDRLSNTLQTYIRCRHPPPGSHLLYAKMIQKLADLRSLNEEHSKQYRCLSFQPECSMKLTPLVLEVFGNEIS

For assay [5] the target is unchanged. The experiment in a line: qHTS assay for small molecule agonists of vitamin D receptor signaling (AID 588543; calls by dose curve;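 also: 0% = DMSO basal and 100% = reference agonist control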). To be noted: HEK293T VDR-UAS-bla, beta-lactamase ratio, 16 h; series mostly up to 76.8 µM. The method, boiled down:
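β-lactamase reporter, VDR-UAS-bla HEK293T, agonist mode. Cells plated 5 h at 37 °C, compound titration 16 h at 37 °C, CCF4 dye 2 h RT, ratio 460/530 nm. Hill fit → EC50, efficacy vs 50 nM 1α,25-(OH)2D3.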

Assay [6] can be described thus: qHTS assay for small molecule agonists of retinoid X receptor alpha signaling (AID 588544). To be noted: HEK293T RXRa-UAS-bla, beta-lactamase reporter, 18 h; 530 nm emission.
For assay [7], the target named is Thyroid hormone receptor beta (Homo sapiens) (UniProt P10828). Description: qHTS assay for small molecule agonists of thyroid hormone receptor beta signaling (AID 588545; calls by dose curve;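 also: 0% = DMSO only and 100% = 10 nM T3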). The conditions noted are these: TR-UAS-bla GripTite HEK 293, beta-lactamase ratio, agonist mode, 18 h; series mostly up to 76.7 µM. The essentials:
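TR-UAS-bla GripTite HEK 293 cells (2500/well, medium with 2% charcoal/dextran FBS) were treated in agonist mode for 18 h at 37 C, titrated. Beta-lactamase was read by CCF4 ratio after 2 h; normalized to 10 nM T3 (100%) and DMSO, Hill-fitted for EC50 and efficacy.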

The nature of assay [8]: qHTS assay for small molecule antagonists of retinoid X receptor alpha signaling (AID 588546; active = well fitted inhibition curve with a large enough effect in the signal ratio, with a control signal flat, not every such curve was filed as active; the % refers to the signal ratio;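 also: cells stimulated with 9-cis-retinoic acid as agonist; % is scaled to controls: 0 for no effect and ±100 for the full control effect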). To be noted: HEK293T RXRa-UAS-bla, beta-lactamase ratio, antagonist mode; measured here: W530 green channel, cytotoxicity proxy. The method, boiled down: (§2)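 Beta-lactamase reporter inhibition, read as CCF4 fluorescence ratio (ex 405, em 460/530 nm) after 2 h at RT. HEK293T UAS-bla cells, 2500/well, were stimulated with 9-cis-RA at 500 or 100 nM final alongside test compound for 18 h at 37 C.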

Assay [9] deals with Retinoic acid receptor RXR-alpha (Homo sapiens) (UniProt P19793). The description is as above. The conditions noted are these: HEK293T RXRa-UAS-bla, beta-lactamase ratio, antagonist mode. The essentials:
as §2

Assay [10] deals with Thyroid hormone receptor beta (Homo sapiens) (UniProt P10828). The experiment in a line: qHTS assay for small molecule antagonists of thyroid hormone receptor beta signaling (AID 588547; active = well fitted inhibition curve with a large enough effect in the signal ratio, with a control signal flat, not every such curve was filed as active; the % refers to the signal ratio;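 also: cells stimulated with 0.4 nM T3 agonist during compound exposure; % is scaled to controls: 0 for no effect and ±100 for the full control effect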). To be noted: TR-UAS-bla HEK293, beta-lactamase ratio, antagonist mode, 18 h. The method, boiled down:
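TR-UAS-bla GripTite HEK293 cells in 2% charcoal/dextran FBS medium were preincubated 4 h at 37 C, given compound (0.59 nM to 92 uM) plus 0.4 nM T3 (final) for 18 h, then CCF4 for 2 h at RT; Hill fit gave IC50.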

Assay [11] is described as follows: qHTS assay for small molecule activators of the p53 signaling pathway (AID 651743; active = well fitted activation curve with a large enough effect in the signal ratio, not every such curve was filed as active; the % refers to the signal ratio; also: % of control where 0% means no effect). To be noted: HCT-116 p53RE-bla, beta-lactamase FRET ratio, 16 h; activation: stronger effect = higher value. The method, boiled down:
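Agonist-mode quantitative HTS in HCT-116 cells carrying a p53-response-element beta-lactamase reporter; 16 h compound treatment at 37 C, then FRET substrate loading for 2 h at room temperature and fluorescence read.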

Assay [12] is described as follows: qHTS assay for environmental chemicals that activate the Aryl hydrocarbon Receptor (AhR) signaling pathway (AID 651777). Also: % of control where 0% means no effect; nearly all actives have a fitted effect of over 15% in size. To be noted: 1A2-DRE human hepatoma cells, luciferase, 24 h; activation: stronger effect = higher value. The method, boiled down: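 Following a 24 hr incubation with test chemicals at 37 C and 5% CO2, 1A2-DRE human hepatoma cells received One-Glo reagent; after 30 min at room temperature, luciferase output reflected CYP1A2 induction via AhR.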

Assay [13] addresses Peroxisome proliferator-activated receptor alpha (Homo sapiens) (UniProt Q07869). Description: qHTS assay for small molecule agonists of the peroxisome proliferator-activated receptor alpha (PPARalpha) signaling pathway (AID 651778). Also: % of control where 0% means no effect. To be noted: PathHunter PPARalpha complementation, chemiluminescence, 6 h; max response: stronger effect = higher value. The essentials: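 Cells plated at 2,000/well and held overnight at 37 C, 5% CO2, then compound added by pin tool for 6 hr; after PathHunter detection reagent and 60 min at room temperature, chemiluminescence from enzyme complementation was read.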

Assay [14] in a line: qHTS assay for small molecule agonists of the antioxidant response element (ARE) signaling pathway measured by Nrf2-dependant transcriptional activity (AID 720636; active = well fitted curve in the direction sought with a large enough effect in the repeat runs; an effect the other way counts as inactive or inconclusive;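 also: HepG2 cells with an ARE-driven luciferase reporter; % of control where 0% means no effect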). The conditions noted are these: ARE-luc HepG2, Nrf2 luciferase reporter, 16 h; series mostly up to 92.4 µM. The essentials:
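ONE-Glo luminescence, read 30 min after reagent addition at room temperature, reflected ARE reporter activity in HepG2 cells that had been incubated with compound for 16 hr at 37 C in 1% dialyzed FBS.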

Assay [15] is described as follows: qHTS assay for small molecule agonists of the antioxidant response element (ARE) signaling pathway measured by Nrf2-dependant transcriptional activity - cell viability counter screen (AID 720653; active = well fitted curve in the direction sought with a large enough effect in the repeat runs; an effect the other way counts as inactive or inconclusive; also: % is scaled to controls: 0 for no effect and ±100 for the full control effect). To be noted: ARE-bla HepG2 viability, CellTiter-Glo ATP luminescence, 16 h; max response: stronger effect = lower value. The method, boiled down:
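ARE-bla HepG2 cells (2,000/well) rested 5 hrs at 37C/5% CO2, then exposed to compounds in DMSO for 16 hrs. Viability was read in the same wells as intracellular ATP by luminescence, 30 min at room temperature after reagent addition.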

The nature of assay [16]: qHTS assay for cell viability of HEK293 cells (AID 743288). Also: % is scaled to controls: 0 for no effect and ±100 for the full control effect; nearly all actives have a fitted effect of over 50% in size. To be noted: ATP luminescence (CellTiter-Glo), 18 h; max response: stronger effect = lower value. The method, boiled down:
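ATP luminescence (CellTiter-Glo) reports metabolically competent cell number after parental HEK293 cells, 2,000/well, were treated with DMSO-dissolved compounds for 18 h at 37 C; reagent incubation 30 min, room temperature.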

Assay [17] in a line: qHTS assay for cell viability of the p53RE-bla HCT-116 cell line (AID 743292). Also: % is scaled to controls: 0 for no effect and ±100 for the full control effect; nearly all actives have a fitted effect of over 55% in size. To be noted: p53RE-bla HCT-116 viability, ATP luminescence, 16 h; series mostly up to 95 µM. The method, boiled down:
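After plating at 4,000 cells per well and a 5 h rest at 37 C, HCT-116 cells carrying p53RE-bla received test chemicals in DMSO. Sixteen hours later at 37 C, CellTiter-Glo was added and luminescence recorded following 30 min at room temperature.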

In assay [18] the target is Nuclear receptor subfamily 1 group I member 2 (Rattus norvegicus) (UniProt Q9R1A7). The experiment in a line: qHTS assay for small molecule activators of the rat pregnane X receptor (rPXR) signaling pathway (AID 651751; call rule not given here; also: 0% is about no effect). To be noted: rPXR reporter cells, luciferase (One-Glo), 24 h.
Sequence of Nuclear receptor subfamily 1 group I member 2 (Rattus norvegicus) (Q9R1A7 whole entry, looked up): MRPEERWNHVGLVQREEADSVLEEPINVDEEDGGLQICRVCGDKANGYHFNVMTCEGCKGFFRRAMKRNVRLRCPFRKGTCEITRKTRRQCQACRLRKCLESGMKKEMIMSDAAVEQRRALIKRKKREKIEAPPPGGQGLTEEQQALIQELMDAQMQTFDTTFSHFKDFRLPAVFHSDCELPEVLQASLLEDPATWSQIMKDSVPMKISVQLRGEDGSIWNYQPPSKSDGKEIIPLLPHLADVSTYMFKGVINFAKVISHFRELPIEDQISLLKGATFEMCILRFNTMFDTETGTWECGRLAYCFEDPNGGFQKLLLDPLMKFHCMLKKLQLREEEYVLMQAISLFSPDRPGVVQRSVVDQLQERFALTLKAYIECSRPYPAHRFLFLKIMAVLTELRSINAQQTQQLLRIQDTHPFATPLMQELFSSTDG
A short description of assay [19]: qHTS assay for small molecule activators of the human pregnane X receptor (PXR) signaling pathway (AID 720659; call rule not given here; also: 0% is about no effect). To be noted: DPX-2 HepG2 CYP3A4-luciferase, 24 h; series mostly up to 92.3 µM.

Records with an inconclusive call do not appear. Calls of active or inactive are those of the source. Unless noted, calls follow the shape of the dose curve; as a rule, active = well fitted curve in the direction sought with a large enough effect; inconclusive = small, poorly fitted or top-dose-only effect, or another doubt; inactive = no such curve, though single readings can be large; an effect the other way counts as inactive or inconclusive.

Sequence of Peroxisome proliferator-activated receptor alpha (Homo sapiens) (Q07869 whole entry, looked up): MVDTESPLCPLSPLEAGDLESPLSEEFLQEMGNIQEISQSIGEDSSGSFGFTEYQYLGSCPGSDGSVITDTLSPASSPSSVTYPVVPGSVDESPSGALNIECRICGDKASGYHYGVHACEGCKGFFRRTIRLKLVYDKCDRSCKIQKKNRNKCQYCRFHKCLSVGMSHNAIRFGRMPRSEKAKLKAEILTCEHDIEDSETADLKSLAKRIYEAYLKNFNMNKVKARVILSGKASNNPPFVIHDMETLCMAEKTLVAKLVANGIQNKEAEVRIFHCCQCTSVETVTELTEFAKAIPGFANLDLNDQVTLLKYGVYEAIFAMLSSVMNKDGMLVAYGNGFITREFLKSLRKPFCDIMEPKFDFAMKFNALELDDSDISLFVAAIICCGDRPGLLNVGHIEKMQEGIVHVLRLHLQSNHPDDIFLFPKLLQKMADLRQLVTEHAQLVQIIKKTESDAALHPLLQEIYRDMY
Sequence of Peroxisome proliferator-activated receptor delta (Homo sapiens) (Q03181 whole entry, looked up): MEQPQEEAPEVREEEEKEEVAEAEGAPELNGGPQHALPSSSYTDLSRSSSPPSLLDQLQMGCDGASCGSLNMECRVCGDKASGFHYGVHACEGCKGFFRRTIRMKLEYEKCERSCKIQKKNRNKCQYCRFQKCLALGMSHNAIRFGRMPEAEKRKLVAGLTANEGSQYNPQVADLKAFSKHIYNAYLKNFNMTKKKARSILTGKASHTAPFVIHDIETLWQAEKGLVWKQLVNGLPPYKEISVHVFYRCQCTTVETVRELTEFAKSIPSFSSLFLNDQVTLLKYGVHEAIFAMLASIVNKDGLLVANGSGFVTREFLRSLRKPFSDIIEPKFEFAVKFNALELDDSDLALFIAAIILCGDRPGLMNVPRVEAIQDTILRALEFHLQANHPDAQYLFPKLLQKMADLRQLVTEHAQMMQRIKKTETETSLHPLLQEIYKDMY
Sequence of Peroxisome proliferator-activated receptor gamma (Homo sapiens) (P37231 whole entry, looked up): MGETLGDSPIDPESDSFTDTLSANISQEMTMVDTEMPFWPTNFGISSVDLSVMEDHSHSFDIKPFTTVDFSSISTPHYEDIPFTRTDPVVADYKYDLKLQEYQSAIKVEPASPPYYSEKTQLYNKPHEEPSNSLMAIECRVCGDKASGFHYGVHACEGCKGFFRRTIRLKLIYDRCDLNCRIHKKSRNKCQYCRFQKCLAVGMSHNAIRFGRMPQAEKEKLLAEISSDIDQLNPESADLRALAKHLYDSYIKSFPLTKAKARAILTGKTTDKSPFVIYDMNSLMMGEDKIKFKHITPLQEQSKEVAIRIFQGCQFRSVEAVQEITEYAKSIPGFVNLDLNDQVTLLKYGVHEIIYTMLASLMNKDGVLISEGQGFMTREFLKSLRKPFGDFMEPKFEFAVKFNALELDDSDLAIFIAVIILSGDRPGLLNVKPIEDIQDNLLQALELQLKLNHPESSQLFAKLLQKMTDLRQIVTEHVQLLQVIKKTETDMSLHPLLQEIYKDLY
Sequence of Thyroid hormone receptor beta (Homo sapiens) (P10828 whole entry, looked up): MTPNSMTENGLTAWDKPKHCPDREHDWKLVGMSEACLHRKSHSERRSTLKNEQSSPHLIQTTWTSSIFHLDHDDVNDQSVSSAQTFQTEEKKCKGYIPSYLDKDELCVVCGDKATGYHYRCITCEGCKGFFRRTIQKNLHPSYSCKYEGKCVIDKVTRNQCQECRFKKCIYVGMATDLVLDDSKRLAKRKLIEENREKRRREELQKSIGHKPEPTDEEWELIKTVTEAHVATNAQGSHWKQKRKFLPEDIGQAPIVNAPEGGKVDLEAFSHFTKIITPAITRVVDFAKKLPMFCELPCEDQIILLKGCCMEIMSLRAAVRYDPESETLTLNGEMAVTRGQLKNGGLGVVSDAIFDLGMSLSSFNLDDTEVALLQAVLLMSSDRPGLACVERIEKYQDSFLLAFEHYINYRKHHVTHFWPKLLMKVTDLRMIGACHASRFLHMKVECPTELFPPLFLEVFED
Sequence of Retinoic acid receptor RXR-alpha (Homo sapiens) (P19793 whole entry, looked up): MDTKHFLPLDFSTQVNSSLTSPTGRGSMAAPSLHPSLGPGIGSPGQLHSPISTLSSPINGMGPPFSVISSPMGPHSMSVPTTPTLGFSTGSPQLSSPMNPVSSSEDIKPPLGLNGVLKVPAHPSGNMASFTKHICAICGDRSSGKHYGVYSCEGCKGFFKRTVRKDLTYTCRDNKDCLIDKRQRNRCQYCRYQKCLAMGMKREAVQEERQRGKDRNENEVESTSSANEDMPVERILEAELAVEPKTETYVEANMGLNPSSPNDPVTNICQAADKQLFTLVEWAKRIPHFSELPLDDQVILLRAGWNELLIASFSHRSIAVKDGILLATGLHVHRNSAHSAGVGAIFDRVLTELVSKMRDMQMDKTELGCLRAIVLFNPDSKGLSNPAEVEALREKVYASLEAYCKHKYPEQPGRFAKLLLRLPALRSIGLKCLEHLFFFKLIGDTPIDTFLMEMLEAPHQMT

On to `CCCCCc1ccc(N)cc1`, for which the max response in [1] was 19.2%; in [6], -0.233%; in assay [8], -8.57%; in [9] it was -25% (inactive); in assay [13] it was -1.26% (inactive); in assay [15], 5.18% (inactive). Besides, the max response in [16] was -6.55% (inactive); in assay [18], 1.5% (inactive). The Potency result in assay [2], in assay [4], in [7], in [14] and in assay [17] was “inactive” each time. Moreover, the result in assay [3], in assay [5] and in [19] was inactive. Moreover, in assay [10], the activity change % (negative = inhibition) is 0.338% (inactive). Moreover, the values for the activation in assay [11] and in assay [12] were 9.16% (inactive) and 1.05% (inactive), respectively.
`Clc1nc(Cl)c(Cl)c(Cl)c1Cl`: the max response was 31.1% in [1]; -3.68% in [6]; -0.304% in assay [8]; -25.7% (inactive) in [9]; -5.53% (inactive) in [15]; -14.3% (inactive) in assay [16]. In addition, the max response in assay [18] is -3.08% (inactive). Moreover, the Potency entry in assay [2], in assay [4], in assay [7], in [14] and in assay [17] was “inactive” in each case. Further, the outcome in assay [3], in assay [5] and in assay [19] was inactive. Also, the activity change % (negative = inhibition) in assay [10] was -13.1% (inactive). Further, the activation in assay [11] is -0.354% (inactive); in assay [12], -0.0238% (inactive).
On to `S=C([S-])NCCNC(=S)[S-].S=C([S-])NCCNC(=S)[S-].[Mn+2].[Zn+2]`, for which, in [3], the result was inactive. The Potency entry in assay [7] was “inactive”. The activation in assay [12] was 0.587% (inactive). The max response in [13] is -4.1% (inactive); in [15] it was 17.6% (inactive); in assay [16], 2.96% (inactive); in assay [18], -11.1% (inactive).
For `CS(=O)(=O)c1ccc(Cl)cc1`, the max response in assay [1] is 15.6%; in assay [6], 0.314%; in assay [8], -4.7%; in assay [13], -0.188% (inactive); in [15], 0.283% (inactive); in [16] it was -17.3% (inactive). Besides, in assay [18], the max response is 3.76% (inactive). In addition, the Potency entry in [2], in [4], in [7], in assay [14] and in [17] was “inactive” each time. In addition, the outcome in assay [5] and in [19] was inactive. The activity change % (negative = inhibition) in [10] is -10.2% (inactive). The activation in assay [12] was 0.81% (inactive).
Consider `S=C(S)NCCNC(=S)S`, for which the outcome in [3] and in assay [5] was inactive. Further, the activity change % (negative = inhibition) in assay [10] was -7.47% (inactive). Moreover, the activation in [12] was 0.998% (inactive). Also, the max response in assay [13] is 0.0068% (inactive); in [15] it was -0.0675% (inactive); in [16] it was -6.97% (inactive); in assay [18], -0.407% (inactive). The Potency result in [17] is “inactive”.

These data come from PubChem BioAssay (NCATS).
